We go through 39 molecules from PubChem BioAssay (NCI).

Structures are written as SMILES. This is part of a sample that, as a whole, favours compounds with a hit. Of some 83,000 tested, about 20% had one in any assay.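 Step 1: grow cells in 96-well plates. Step 2: add test compound at a single concentration. Step 3: incubate 48 h. Step 4: record percent growth.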 Activity calls are given as the source filed them. How the source made its calls: active means growth percent below 10; inactive means the rest.

One test has as its system HCT-15 colon. Kind of test: NCI-60 one-dose screen, 48 h (100 = growth as untreated, 0 = no growth, -100 = all killed). As to conditions: 10 µM unless noted.
In the case of `Cc1ccc2c(c1)n([O-])c1cc(Cl)ccc1[n+]2=O`, the growth is 119% (inactive).

Take `CN1/C(=C\C=C\C2=[N+](C)c3ccccc3C2(C)C)C(C)(C)c2ccccc21`: the growth was 8.08% (active).

In the case of `CC/C(=C(\c1ccccc1)c1ccc(OCCNC)cc1)c1ccccc1`, the growth was -94.3% (active).

As for `CCN(CC)Cc1cc(Nc2c3ccc(Cl)cc3nc3c(C)cccc23)ccc1O`, the growth is -45.8% (active).

For the molecule `C=CC[N+]1(CCO)CCN=C1CCCCCCCCCCCCC` (stereo not drawn), the growth was -74.5% (active).

As to `N#Cc1ccc(NC(=O)Nc2ccc(Cc3ccc(NC(=O)Nc4ccc(C#N)cc4)cc3)cc2)cc1`, the growth was 25.9% (inactive).

For the molecule `CC1=NNC(=O)C1C` (stereo not drawn), the growth was 98.7% (inactive).

`COc1nc2c(cc1S(=O)(=O)c1ccccc1)CCc1c-2cnn1Cc1ccccc1`: the growth is 43.1% (inactive).

`O=C(/C=C\c1ccc2ccccc2n1)c1cc(Cl)ccc1O`: the growth was 73.6% (inactive).

In the case of `CCc1ccc(C(c2ccc(CC)cc2)C(Cl)(Cl)CCl)cc1`, the growth was 89.7% (inactive).

In the case of `C=CCSc1nnc(-c2ccc(C(C)(C)C)cc2)n1-c1cccc(C(F)(F)F)c1`, the growth was 17.7% (inactive).

With `CSc1ncnc2c1ncn2C1CCCO1` (stereo not drawn), the growth is 103% (inactive).

On to `OCC1C2C=CC(C2)C1CO` (stereo not drawn), for which the growth was 110% (inactive).

As to `Cc1ccc(/C=C2\Oc3cc(OCC(=O)c4ccc(Cl)cc4)ccc3C2=O)cc1`, the growth is 93.1% (inactive).

Consider `Cn1c2c(Cl)c(Cl)ccc2c2ccn3c(=O)c4ccccc4nc3c21`, for which the growth is 102% (inactive).

As to `CSc1[nH]c2ncnc(N)c2c1C#N`, the growth is 99% (inactive).

Regarding `CCN(CC)CCCC(C)NCCCNc1cccc2cccnc12` (stereo not drawn), the growth was 104% (inactive).

For the molecule `C=CC[N+]1(CC)CCN=C1CCCCCCCCCCCCCCCCC` (stereo not drawn), the growth is -88.6% (active).

As to `CCN(CC)CCCNc1cc(OC)cc2nc3cc(Cl)ccc3nc12`, the growth is -11.9% (active).

With `CCCCCCCCCCNC(=O)CCl`, the growth was 72.4% (inactive).

In the case of `CCOC(=S)SCc1ccc(Cl)cc1`, the growth is 94.8% (inactive).

With `O=C(O)c1ccc2c(c1Sc1ccccc1)C(=O)c1ccccc1C2=O`, the growth was 109% (inactive).

As to `CCN(CC)CC(C)Nc1ccc([N+](=O)[O-])c2sc3ccccc3c(=O)c12` (stereo not drawn), the growth was 23.6% (inactive).

As for `Cc1cc2c(cc1C)NC1=C(N2)OC(c2c3ccccc3cc3ccccc23)C1=O` (stereo not drawn), the growth was 0.544% (active).

Consider `O=C(Nc1ccc(CN2CCOCC2)cc1)c1[nH]ncc1Nc1ncnc2sccc12`, for which the growth is 5.47% (active).

As for `CCOC(=O)C(C#N)C1CCCCC1` (stereo not drawn), the growth is 95.9% (inactive).

Turning to `Nc1cccc(NC(=O)C(=O)Nc2cccc(N)c2)c1`, the growth was 94.5% (inactive).

In the case of `CN(CC(=O)N(Cc1ccc(C2CCCCC2)cc1)c1ccc(C(=O)NO)cc1)S(=O)(=O)c1c(F)c(F)c(F)c(F)c1F`, the growth is -35.4% (active).

For `CCN(CC)c1ccc(/C=C/C2=[N+](C)c3ccccc3C2(C)C)cc1`, the growth was 41.1% (inactive).

Turning to `CN(C)c1ccc(/C=C(\C#N)c2nc3ccccc3s2)cc1`, the growth is 106% (inactive).

Regarding `CCN(CC)CC(O)CNc1c2ccc([N+](=O)[O-])cc2nc2cc(OC)c(OC)cc12` (stereo not drawn), the growth is 11.9% (inactive).

For `COc1nc2c(cc1S(=O)(=O)c1ccccc1)CCc1c-2cnn1-c1ccc(Cl)cc1`, the growth is 93.8% (inactive).

Take `Cc1cc(-c2nc3ccccc3s2)ccc1NC(=O)COc1ccc(Cl)cc1`: the growth is 92.7% (inactive).

With `N#Cc1c(N)nc(N)nc1Nc1ccc(Br)cc1`, the growth was 103% (inactive).

For `CCN(CC)CC(C)(C)C(=O)/C=C/c1ccccc1`, the growth is 21.2% (inactive).

Take `CNc1cc2nc3cc(NC)c(C)cc3cc2cc1C`: the growth is 11.1% (inactive).

For the molecule `O=C(COc1cccc(/C=C2/Oc3ccccc3C2=O)c1)Nc1nccs1`, the growth is 81.7% (inactive).

As to `O=C(Cc1ccccc1)c1ccc(Cl)cc1`, the growth is 97.1% (inactive).

Turning to `O=C(O)c1cccnc1Br`, the growth is 97.6% (inactive).

The test system of a further test is HT29 colon. Described as above. As to conditions: 10 µM unless noted.
Take `Cc1ccc2c(c1)n([O-])c1cc(Cl)ccc1[n+]2=O`: the growth is 112% (inactive).

In the case of `CN1/C(=C\C=C\C2=[N+](C)c3ccccc3C2(C)C)C(C)(C)c2ccccc21`, the growth was -33.9% (active).

As to `CC/C(=C(\c1ccccc1)c1ccc(OCCNC)cc1)c1ccccc1`, the growth was -89.8% (active).

Regarding `CCN(CC)Cc1cc(Nc2c3ccc(Cl)cc3nc3c(C)cccc23)ccc1O`, the growth was -41.8% (active).

`C=CC[N+]1(CCO)CCN=C1CCCCCCCCCCCCC` (stereo not drawn): the growth is -92.2% (active).

On to `N#Cc1ccc(NC(=O)Nc2ccc(Cc3ccc(NC(=O)Nc4ccc(C#N)cc4)cc3)cc2)cc1`, for which the growth is 52.5% (inactive).

On to `CC1=NNC(=O)C1C` (stereo not drawn), for which the growth is 109% (inactive).

Turning to `COc1nc2c(cc1S(=O)(=O)c1ccccc1)CCc1c-2cnn1Cc1ccccc1`, the growth was 13.9% (inactive).

Take `O=C(/C=C\c1ccc2ccccc2n1)c1cc(Cl)ccc1O`: the growth is 71.6% (inactive).

With `CCc1ccc(C(c2ccc(CC)cc2)C(Cl)(Cl)CCl)cc1`, the growth is 76.8% (inactive).

Turning to `C=CCSc1nnc(-c2ccc(C(C)(C)C)cc2)n1-c1cccc(C(F)(F)F)c1`, the growth was 26.3% (inactive).

Take `CSc1ncnc2c1ncn2C1CCCO1` (stereo not drawn): the growth was 99.7% (inactive).

As to `OCC1C2C=CC(C2)C1CO` (stereo not drawn), the growth was 97.6% (inactive).

In the case of `Cc1ccc(/C=C2\Oc3cc(OCC(=O)c4ccc(Cl)cc4)ccc3C2=O)cc1`, the growth was 104% (inactive).

For the molecule `Cn1c2c(Cl)c(Cl)ccc2c2ccn3c(=O)c4ccccc4nc3c21`, the growth is 105% (inactive).

With `CSc1[nH]c2ncnc(N)c2c1C#N`, the growth was 97.9% (inactive).

Turning to `CCN(CC)CCCC(C)NCCCNc1cccc2cccnc12` (stereo not drawn), the growth is 92% (inactive).

With `C=CC[N+]1(CC)CCN=C1CCCCCCCCCCCCCCCCC` (stereo not drawn), the growth is -100% (active).

With `CCN(CC)CCCNc1cc(OC)cc2nc3cc(Cl)ccc3nc12`, the growth is -9.49% (active).

For `CCCCCCCCCCNC(=O)CCl`, the growth was 84.2% (inactive).

For `CCOC(=S)SCc1ccc(Cl)cc1`, the growth was 103% (inactive).

With `O=C(O)c1ccc2c(c1Sc1ccccc1)C(=O)c1ccccc1C2=O`, the growth is 96% (inactive).

For `CCN(CC)CC(C)Nc1ccc([N+](=O)[O-])c2sc3ccccc3c(=O)c12` (stereo not drawn), the growth was 12% (inactive).

Regarding `Cc1cc2c(cc1C)NC1=C(N2)OC(c2c3ccccc3cc3ccccc23)C1=O` (stereo not drawn), the growth is 12.5% (inactive).

`O=C(Nc1ccc(CN2CCOCC2)cc1)c1[nH]ncc1Nc1ncnc2sccc12`: the growth is 9.37% (active).

For `CCOC(=O)C(C#N)C1CCCCC1` (stereo not drawn), the growth was 108% (inactive).

Take `Nc1cccc(NC(=O)C(=O)Nc2cccc(N)c2)c1`: the growth was 115% (inactive).

Turning to `CN(CC(=O)N(Cc1ccc(C2CCCCC2)cc1)c1ccc(C(=O)NO)cc1)S(=O)(=O)c1c(F)c(F)c(F)c(F)c1F`, the growth was 0.552% (active).

Take `CCN(CC)c1ccc(/C=C/C2=[N+](C)c3ccccc3C2(C)C)cc1`: the growth is 10.7% (inactive).

For `CN(C)c1ccc(/C=C(\C#N)c2nc3ccccc3s2)cc1`, the growth is 100% (inactive).

Turning to `CCN(CC)CC(O)CNc1c2ccc([N+](=O)[O-])cc2nc2cc(OC)c(OC)cc12` (stereo not drawn), the growth is -48.7% (active).

Take `COc1nc2c(cc1S(=O)(=O)c1ccccc1)CCc1c-2cnn1-c1ccc(Cl)cc1`: the growth is 89.3% (inactive).

As for `Cc1cc(-c2nc3ccccc3s2)ccc1NC(=O)COc1ccc(Cl)cc1`, the growth was 101% (inactive).

Consider `N#Cc1c(N)nc(N)nc1Nc1ccc(Br)cc1`, for which the growth was 93.9% (inactive).

On to `CCN(CC)CC(C)(C)C(=O)/C=C/c1ccccc1`, for which the growth was 49% (inactive).

For the molecule `CNc1cc2nc3cc(NC)c(C)cc3cc2cc1C`, the growth was 10% (inactive).

Turning to `O=C(COc1cccc(/C=C2/Oc3ccccc3C2=O)c1)Nc1nccs1`, the growth is 84.2% (inactive).

For the molecule `O=C(Cc1ccccc1)c1ccc(Cl)cc1`, the growth is 115% (inactive).

Take `O=C(O)c1cccnc1Br`: the growth was 109% (inactive).
